# According to article PMC7862700, “An all-to-all approach to the identification of sequence-specific readers for epigenetic DNA modifications on cytosine”:
# What was measured:
# Assay in all cases: DAPPL (digital affinity profiling via proximity ligation, sequencing); 10 mM Tris-HCl pH 7.5, 50 mM NaCl, 1 mM DTT, 4% glycerol, room temperature, 30 min; GST-TFs on glutathione beads, 16-mer random dsDNA library, 0.1% formaldehyde crosslink after washing; high values mean tight binding
# [1] = target: T1, FEV (Homo sapiens, UniProt Q99581 1-238); details: protein: recombinant; tags: N-terminal GST; dsDNA, one strand shown
# T1 sequence: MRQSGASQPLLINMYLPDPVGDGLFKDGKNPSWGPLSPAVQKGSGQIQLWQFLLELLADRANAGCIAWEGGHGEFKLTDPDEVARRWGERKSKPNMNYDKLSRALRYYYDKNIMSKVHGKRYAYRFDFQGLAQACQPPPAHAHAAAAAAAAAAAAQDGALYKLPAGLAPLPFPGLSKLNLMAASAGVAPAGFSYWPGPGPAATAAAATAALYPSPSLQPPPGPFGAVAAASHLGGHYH
# Outline: (§1)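 The binding signal reported is, for every hexamer, its read frequency for a factor over its read frequency for the tag-only sample. Reads came from pools of yeast-expressed, GST-fused human transcription factors on glutathione beads, barcoded with DNA and mixed with that sample, which were incubated with 200 nmole of a random double-stranded 16-mer DNA library in Tris/NaCl/DTT/glycerol buffer at room temperature for 30 min. After washing, the pools were crosslinked with 0.1% formaldehyde, proximity-ligated with BsaI/T4 ligase for 1 h at 37 °C, PCR-amplified and sequenced on an Illumina NextSeq500.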
# [2] = target: ETV5 (Homo sapiens, UniProt P41161 1-510); details: protein: recombinant; tags: N-terminal GST; dsDNA, one strand shown
# Outline: as §1
# [3] = target: HSF1 (Homo sapiens, UniProt Q00613 1-529); details: protein: recombinant; tags: N-terminal GST; chain copies: 3; dsDNA, one strand shown
# Outline: as §1
# [4] = target: T2, SPIC (Homo sapiens, UniProt Q8N5J4 1-248); details: protein: recombinant; tags: N-terminal GST; dsDNA, one strand shown
# T2 sequence: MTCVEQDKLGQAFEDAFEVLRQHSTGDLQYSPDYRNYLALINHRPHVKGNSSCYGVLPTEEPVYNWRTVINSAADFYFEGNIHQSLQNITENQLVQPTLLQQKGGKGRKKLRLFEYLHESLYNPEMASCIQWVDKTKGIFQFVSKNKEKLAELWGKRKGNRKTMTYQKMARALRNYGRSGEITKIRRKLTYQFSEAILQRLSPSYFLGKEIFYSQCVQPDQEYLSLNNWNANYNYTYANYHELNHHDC
# Outline: as §1
# [5] = target: ELF4 (Homo sapiens, UniProt Q99607 1-663); details: protein: recombinant; tags: N-terminal GST; dsDNA, one strand shown
# Outline: as §1
# [6] = target: T3, ELK4 (Homo sapiens, UniProt P28324-2 1-405); details: protein: recombinant; tags: N-terminal GST; dsDNA, one strand shown
# T3 sequence: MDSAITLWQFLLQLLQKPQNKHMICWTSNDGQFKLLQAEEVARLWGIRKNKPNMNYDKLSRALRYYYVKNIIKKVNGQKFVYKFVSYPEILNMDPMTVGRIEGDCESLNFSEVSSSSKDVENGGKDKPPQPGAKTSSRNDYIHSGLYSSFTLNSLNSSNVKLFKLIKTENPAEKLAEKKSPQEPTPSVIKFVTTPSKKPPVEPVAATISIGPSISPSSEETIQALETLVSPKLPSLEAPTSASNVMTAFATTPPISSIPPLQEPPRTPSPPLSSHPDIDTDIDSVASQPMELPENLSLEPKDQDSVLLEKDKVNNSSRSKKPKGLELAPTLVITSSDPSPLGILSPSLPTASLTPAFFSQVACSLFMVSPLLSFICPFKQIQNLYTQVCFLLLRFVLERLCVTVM
# Outline: as §1
# [7] = target: T4, ELF3 (Homo sapiens, UniProt P78545 1-371); details: protein: recombinant; tags: N-terminal GST; dsDNA, one strand shown
# T4 sequence: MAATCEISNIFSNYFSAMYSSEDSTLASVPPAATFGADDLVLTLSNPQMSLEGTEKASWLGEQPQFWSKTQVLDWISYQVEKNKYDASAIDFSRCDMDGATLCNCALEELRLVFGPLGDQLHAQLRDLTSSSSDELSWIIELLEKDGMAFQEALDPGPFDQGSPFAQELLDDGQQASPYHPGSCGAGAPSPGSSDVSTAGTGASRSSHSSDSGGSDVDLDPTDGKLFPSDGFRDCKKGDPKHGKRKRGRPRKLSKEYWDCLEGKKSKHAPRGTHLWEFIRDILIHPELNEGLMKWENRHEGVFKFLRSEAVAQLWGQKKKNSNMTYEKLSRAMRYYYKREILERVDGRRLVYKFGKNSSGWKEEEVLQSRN
# Outline: as §1
# [8] = target: ETV1 (Homo sapiens, UniProt P50549 1-477); details: protein: recombinant; tags: N-terminal GST; dsDNA, one strand shown
# Outline: as §1
# [9] = target: T5, ERF (Homo sapiens, UniProt P50548 1-548); details: protein: recombinant; tags: N-terminal GST; dsDNA, one strand shown
# T5 sequence: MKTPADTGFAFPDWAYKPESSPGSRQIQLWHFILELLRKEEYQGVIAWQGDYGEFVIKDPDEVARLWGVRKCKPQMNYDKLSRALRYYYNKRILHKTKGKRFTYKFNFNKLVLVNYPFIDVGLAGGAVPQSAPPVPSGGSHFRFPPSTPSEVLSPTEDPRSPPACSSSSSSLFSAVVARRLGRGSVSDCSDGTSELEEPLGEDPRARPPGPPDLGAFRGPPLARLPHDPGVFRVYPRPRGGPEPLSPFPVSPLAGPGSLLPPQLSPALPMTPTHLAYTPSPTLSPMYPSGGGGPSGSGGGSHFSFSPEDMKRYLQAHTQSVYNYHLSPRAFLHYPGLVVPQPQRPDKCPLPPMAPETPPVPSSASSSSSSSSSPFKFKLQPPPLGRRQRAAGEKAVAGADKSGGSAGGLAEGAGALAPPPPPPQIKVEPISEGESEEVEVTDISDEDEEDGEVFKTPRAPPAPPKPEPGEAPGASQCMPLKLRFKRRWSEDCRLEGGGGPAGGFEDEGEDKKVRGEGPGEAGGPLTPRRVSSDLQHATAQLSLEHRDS
# Outline: as §1
# [10] = target: T6, ETV3L (Homo sapiens, UniProt Q6ZN32 1-361); details: protein: recombinant; tags: N-terminal GST; dsDNA, one strand shown
# T6 sequence: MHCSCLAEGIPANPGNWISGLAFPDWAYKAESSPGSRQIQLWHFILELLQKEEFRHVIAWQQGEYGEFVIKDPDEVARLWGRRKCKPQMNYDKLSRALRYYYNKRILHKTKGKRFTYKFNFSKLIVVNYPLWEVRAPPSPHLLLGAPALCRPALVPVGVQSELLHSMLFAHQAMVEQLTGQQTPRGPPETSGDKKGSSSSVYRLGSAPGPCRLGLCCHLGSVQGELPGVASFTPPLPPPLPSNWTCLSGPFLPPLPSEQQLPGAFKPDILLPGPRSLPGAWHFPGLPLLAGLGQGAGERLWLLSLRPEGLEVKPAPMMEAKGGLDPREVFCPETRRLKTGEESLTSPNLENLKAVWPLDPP
# Outline: as §1
# [11] = target: T7, ETS2 (Homo sapiens, UniProt P15036 1-469); details: protein: recombinant; tags: N-terminal GST; dsDNA, one strand shown
# T7 sequence: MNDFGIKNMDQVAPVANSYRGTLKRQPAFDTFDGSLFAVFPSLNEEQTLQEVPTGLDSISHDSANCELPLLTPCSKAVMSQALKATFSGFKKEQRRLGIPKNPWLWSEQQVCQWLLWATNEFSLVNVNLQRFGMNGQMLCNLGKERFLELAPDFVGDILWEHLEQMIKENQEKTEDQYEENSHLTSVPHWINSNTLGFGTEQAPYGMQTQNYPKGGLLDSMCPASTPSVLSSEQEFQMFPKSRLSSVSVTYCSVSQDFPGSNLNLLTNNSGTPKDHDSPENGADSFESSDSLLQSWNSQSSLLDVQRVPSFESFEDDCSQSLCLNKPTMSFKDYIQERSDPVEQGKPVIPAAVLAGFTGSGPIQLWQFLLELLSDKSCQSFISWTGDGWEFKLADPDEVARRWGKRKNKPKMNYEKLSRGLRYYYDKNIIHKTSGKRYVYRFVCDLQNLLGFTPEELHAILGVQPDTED
# Outline: as §1
# [12] = target: T8, SPDEF (Homo sapiens, UniProt O95238 1-335); details: protein: recombinant; tags: N-terminal GST; dsDNA, one strand shown
# T8 sequence: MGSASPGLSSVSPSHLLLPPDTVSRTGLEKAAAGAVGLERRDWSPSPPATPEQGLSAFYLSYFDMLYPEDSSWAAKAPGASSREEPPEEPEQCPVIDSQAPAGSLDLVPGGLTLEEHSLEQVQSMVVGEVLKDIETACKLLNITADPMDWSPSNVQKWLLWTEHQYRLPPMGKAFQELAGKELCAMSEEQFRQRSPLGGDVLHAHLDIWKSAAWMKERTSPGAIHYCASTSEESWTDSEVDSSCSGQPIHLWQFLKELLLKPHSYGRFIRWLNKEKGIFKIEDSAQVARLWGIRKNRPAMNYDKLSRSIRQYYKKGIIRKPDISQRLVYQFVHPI
# Outline: as §1
# [13] = target: T9, ETV7 (Homo sapiens, UniProt Q9Y603 1-341); details: protein: recombinant; tags: N-terminal GST; dsDNA, one strand shown
# T9 sequence: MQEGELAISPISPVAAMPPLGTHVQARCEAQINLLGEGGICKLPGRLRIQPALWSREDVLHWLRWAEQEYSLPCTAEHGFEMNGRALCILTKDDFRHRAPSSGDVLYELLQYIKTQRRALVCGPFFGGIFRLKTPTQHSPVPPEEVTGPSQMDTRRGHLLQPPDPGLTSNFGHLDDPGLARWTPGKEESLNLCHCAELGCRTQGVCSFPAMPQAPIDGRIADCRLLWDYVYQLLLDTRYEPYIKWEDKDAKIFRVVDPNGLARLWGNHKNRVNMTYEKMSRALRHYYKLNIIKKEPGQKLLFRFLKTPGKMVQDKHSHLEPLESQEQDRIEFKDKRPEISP
# Outline: as §1
# [14] = target: T10, ETV3 (Homo sapiens, UniProt P41162-2 1-143); details: protein: recombinant; tags: N-terminal GST; dsDNA, one strand shown
# T10 sequence: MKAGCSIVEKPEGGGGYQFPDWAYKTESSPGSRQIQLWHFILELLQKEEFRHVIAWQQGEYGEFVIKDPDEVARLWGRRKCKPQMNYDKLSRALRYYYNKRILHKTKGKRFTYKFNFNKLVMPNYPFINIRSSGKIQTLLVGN
# Outline: as §1
# [15] = target: CRX (Homo sapiens, UniProt O43186 1-299); details: protein: recombinant; tags: N-terminal GST; dsDNA, one strand shown
# Outline: as §1
# [16] = target: T11, ELF5 (Homo sapiens, UniProt Q9UKW6-2 1-255); details: protein: recombinant; tags: N-terminal GST; dsDNA, one strand shown
# T11 sequence: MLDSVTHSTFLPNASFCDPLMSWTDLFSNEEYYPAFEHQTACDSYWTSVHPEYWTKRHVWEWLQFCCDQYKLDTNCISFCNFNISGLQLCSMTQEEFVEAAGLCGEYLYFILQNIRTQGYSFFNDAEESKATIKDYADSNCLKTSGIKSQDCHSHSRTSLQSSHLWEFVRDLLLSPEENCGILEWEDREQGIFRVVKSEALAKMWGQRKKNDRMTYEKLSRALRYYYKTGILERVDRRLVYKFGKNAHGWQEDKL
# Outline: as §1
# [17] = target: ETV6 (Homo sapiens, UniProt P41212 1-452); details: protein: recombinant; tags: N-terminal GST; dsDNA, one strand shown
# Outline: as §1
# Sequence of ETV1 (P50549 whole entry): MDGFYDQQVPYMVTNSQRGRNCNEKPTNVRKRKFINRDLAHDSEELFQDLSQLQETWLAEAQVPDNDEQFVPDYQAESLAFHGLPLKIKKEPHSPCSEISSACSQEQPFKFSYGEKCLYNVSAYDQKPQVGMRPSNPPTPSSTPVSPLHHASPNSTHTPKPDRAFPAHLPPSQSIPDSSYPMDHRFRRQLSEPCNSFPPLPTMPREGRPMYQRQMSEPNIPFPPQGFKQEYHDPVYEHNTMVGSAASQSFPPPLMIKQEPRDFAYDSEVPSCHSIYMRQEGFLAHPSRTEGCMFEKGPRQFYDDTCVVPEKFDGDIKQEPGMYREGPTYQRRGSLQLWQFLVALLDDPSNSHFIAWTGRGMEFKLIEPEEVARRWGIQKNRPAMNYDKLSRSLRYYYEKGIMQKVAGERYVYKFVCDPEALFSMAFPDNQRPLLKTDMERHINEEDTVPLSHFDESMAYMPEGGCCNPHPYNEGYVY
# Sequence of ELF4 (Q99607 whole entry): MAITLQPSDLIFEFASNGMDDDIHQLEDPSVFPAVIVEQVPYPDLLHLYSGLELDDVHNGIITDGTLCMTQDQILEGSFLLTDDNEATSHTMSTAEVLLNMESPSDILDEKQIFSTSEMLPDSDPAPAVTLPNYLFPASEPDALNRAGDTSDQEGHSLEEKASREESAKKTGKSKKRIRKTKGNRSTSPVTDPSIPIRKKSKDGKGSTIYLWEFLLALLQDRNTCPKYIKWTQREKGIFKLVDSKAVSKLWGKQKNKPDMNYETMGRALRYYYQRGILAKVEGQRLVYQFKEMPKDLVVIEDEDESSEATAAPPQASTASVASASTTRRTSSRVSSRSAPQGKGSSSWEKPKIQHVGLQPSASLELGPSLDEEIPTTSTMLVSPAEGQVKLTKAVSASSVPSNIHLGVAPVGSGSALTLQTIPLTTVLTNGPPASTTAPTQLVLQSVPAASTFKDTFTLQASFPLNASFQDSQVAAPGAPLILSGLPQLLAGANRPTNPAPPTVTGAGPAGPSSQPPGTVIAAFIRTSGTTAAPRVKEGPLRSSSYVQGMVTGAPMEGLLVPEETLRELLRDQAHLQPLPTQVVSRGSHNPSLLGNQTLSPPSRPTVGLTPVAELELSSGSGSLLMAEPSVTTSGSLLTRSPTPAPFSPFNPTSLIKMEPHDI
# Sequence of ETV5 (P41161 whole entry): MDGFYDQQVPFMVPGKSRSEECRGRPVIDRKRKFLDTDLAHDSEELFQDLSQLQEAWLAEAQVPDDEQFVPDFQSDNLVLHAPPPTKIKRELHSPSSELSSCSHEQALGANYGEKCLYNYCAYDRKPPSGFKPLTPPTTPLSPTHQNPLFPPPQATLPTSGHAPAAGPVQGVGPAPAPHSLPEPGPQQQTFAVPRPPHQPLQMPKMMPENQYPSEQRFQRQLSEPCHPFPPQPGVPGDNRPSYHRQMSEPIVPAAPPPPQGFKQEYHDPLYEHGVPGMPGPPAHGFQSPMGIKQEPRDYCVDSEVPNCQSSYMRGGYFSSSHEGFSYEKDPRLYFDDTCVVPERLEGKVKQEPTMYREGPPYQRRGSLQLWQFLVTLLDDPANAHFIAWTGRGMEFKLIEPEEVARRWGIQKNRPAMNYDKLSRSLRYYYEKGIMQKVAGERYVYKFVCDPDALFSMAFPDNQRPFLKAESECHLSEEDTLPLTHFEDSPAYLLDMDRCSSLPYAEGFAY
# Sequence of HSF1 (Q00613 whole entry): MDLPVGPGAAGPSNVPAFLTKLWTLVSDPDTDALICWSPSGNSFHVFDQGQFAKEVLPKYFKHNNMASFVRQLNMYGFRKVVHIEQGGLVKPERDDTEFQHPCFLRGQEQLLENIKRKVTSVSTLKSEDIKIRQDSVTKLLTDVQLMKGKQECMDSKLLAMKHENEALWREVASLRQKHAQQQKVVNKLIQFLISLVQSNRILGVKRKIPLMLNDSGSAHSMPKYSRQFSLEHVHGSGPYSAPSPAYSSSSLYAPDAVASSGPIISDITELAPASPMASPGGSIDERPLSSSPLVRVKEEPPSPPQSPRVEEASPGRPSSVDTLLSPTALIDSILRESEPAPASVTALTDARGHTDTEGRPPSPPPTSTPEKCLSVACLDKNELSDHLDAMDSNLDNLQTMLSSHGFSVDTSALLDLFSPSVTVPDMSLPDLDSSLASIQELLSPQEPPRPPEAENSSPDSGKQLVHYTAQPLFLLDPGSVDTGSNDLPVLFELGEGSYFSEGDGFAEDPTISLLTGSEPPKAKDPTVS
# Sequence of ETV6 (P41212 whole entry): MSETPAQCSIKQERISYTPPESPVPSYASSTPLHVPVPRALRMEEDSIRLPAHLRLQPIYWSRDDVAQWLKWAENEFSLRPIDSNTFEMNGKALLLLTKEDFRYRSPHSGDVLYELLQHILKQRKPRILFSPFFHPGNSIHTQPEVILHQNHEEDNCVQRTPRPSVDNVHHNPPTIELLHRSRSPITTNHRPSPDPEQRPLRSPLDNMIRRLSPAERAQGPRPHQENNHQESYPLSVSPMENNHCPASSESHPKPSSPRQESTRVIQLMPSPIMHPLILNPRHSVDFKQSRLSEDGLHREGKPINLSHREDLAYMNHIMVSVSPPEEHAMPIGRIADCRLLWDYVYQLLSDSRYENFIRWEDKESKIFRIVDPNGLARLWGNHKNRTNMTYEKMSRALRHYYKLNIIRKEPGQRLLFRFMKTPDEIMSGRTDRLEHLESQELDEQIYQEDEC
# Sequence of CRX (O43186 whole entry): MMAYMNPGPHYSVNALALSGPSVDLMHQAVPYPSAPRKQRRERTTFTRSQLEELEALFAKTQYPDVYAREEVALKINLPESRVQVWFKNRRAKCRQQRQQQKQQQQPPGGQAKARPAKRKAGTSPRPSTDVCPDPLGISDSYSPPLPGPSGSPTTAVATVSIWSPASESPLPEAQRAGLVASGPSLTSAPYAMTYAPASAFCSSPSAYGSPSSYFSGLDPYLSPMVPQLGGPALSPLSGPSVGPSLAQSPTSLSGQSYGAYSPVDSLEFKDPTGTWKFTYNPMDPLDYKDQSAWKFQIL
sequence,measurement,setting,value
GTGCTA,binding signal,[1],"1.11 fold enrichment (6-mer frequency, TF over GST control)"
same,binding signal,[2],"1.16 fold enrichment (6-mer frequency, TF over GST control)"
same,binding signal,[3],"1.07 fold enrichment (6-mer frequency, TF over GST control)"
same,binding signal,[4],"1.17 fold enrichment (6-mer frequency, TF over GST control)"
same,binding signal,[5],"1.07 fold enrichment (6-mer frequency, TF over GST control)"
same,binding signal,[6],"1.08 fold enrichment (6-mer frequency, TF over GST control)"
same,binding signal,[7],"1.12 fold enrichment (6-mer frequency, TF over GST control)"
same,binding signal,[8],"1.1 fold enrichment (6-mer frequency, TF over GST control)"
same,binding signal,[9],"1.02 fold enrichment (6-mer frequency, TF over GST control)"
same,binding signal,[10],"1.04 fold enrichment (6-mer frequency, TF over GST control)"
same,binding signal,[11],"1.13 fold enrichment (6-mer frequency, TF over GST control)"
same,binding signal,[12],"1.12 fold enrichment (6-mer frequency, TF over GST control)"
same,binding signal,[13],"1 fold enrichment (6-mer frequency, TF over GST control)"
same,binding signal,[14],"1.11 fold enrichment (6-mer frequency, TF over GST control)"
TAAAGC,binding signal,[1],"1.04 fold enrichment (6-mer frequency, TF over GST control)"
same,binding signal,[2],"1.09 fold enrichment (6-mer frequency, TF over GST control)"
same,binding signal,[3],"1.33 fold enrichment (6-mer frequency, TF over GST control)"
same,binding signal,[4],"1.1 fold enrichment (6-mer frequency, TF over GST control)"
same,binding signal,[5],"1.05 fold enrichment (6-mer frequency, TF over GST control)"
same,binding signal,[6],"1.1 fold enrichment (6-mer frequency, TF over GST control)"
same,binding signal,[7],"1.06 fold enrichment (6-mer frequency, TF over GST control)"
same,binding signal,[15],"1.87 fold enrichment (6-mer frequency, TF over GST control)"
same,binding signal,[8],"1.08 fold enrichment (6-mer frequency, TF over GST control)"
same,binding signal,[9],"1.13 fold enrichment (6-mer frequency, TF over GST control)"
same,binding signal,[11],"1.05 fold enrichment (6-mer frequency, TF over GST control)"
same,binding signal,[13],"1.04 fold enrichment (6-mer frequency, TF over GST control)"
same,binding signal,[16],"1.01 fold enrichment (6-mer frequency, TF over GST control)"
same,binding signal,[14],"1.1 fold enrichment (6-mer frequency, TF over GST control)"
same,binding signal,[17],"1.02 fold enrichment (6-mer frequency, TF over GST control)"
